The text below walks through data of PubChem BioAssay.

Assay [1] is described as follows: inhibitors of TNFa-induced NFkB p65 translocation, primary screen, imaging, HUVEC, MLSMR starter and 10KST1 sets (AID 438;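 active = inhibition above 20% together with a positive visual image hit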;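 also: compound added about 3h40 before a 20 min TNFalpha stimulation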;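 as to inhibition: signal is the nuclear over cytoplasmic p65 intensity ratio per well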). Conditions: HUVEC TNFa-induced p65 nuclear translocation; cell count: measured here: nuclei count (cytotoxicity indicator), at 2.08 µM; inhibition: at 2 µM, stronger effect = higher value, 0% TNFa-plus-vehicle, 100% no-TNFa wells.
Assay [2] can be described thus: inhibitors of mutant huntingtin aggregation, primary screen, imaging, exon1htt(103Q)mCFP cells, high-content imaging (AID 483;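 active = visual image review flags a hit and inhibition of aggregation exceeds 20%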;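 also: compound exposure lasted 3 days before fixation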;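 as to nuclei count: percent of the per-plate median nuclei count of sample wells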). The note with it: exon1htt(103Q)mCFP cell line, aggregate imaging, at 2 µM; inhibition of aggregation: stronger effect = higher value; nuclei count: measured here: cell count, toxicity.
Assay [3] in a line: inhibitors of E-selectin induction by TNFa, primary screen, imaging, HUVEC, immunofluorescence, MLSMR starter and 10KST1 sets (AID 487;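 active = visually confirmed hit in the image check and inhibition above 20%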;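 as to inhibition: signal is fraction of cell area covered by stained E-selectin grains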;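 as to nuclei count: 100% = median nuclei count of all wells on the same plate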). Conditions: HUVEC TNFalpha-induced E-selectin immunofluorescence imaging, at 2 µM; inhibition: stronger effect = higher value; nuclei count: measured here: cell number, toxicity.
In assay [4] the target is Voltage-gated potassium channel subunit beta-2 (Rattus norvegicus) (UniProt P62483). The experiment in a line: KvBeta enzyme negative modulators, primary screen, biochemical, NADPH fluorescence (AID 622;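 active = fluorescence slope higher than the sample average by over 3 SD, cut at about -0.22 in these data, passing the limit was not always enough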;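 also: slope of raw intensity against log time taken from 70 to 1610 s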). Conditions: recombinant KvBeta, 4-cyanobenzaldehyde reduction, at 10 µM, stronger effect = higher value.
Voltage-gated potassium channel subunit beta-2 (Rattus norvegicus), sequence (P62483 whole entry, looked up): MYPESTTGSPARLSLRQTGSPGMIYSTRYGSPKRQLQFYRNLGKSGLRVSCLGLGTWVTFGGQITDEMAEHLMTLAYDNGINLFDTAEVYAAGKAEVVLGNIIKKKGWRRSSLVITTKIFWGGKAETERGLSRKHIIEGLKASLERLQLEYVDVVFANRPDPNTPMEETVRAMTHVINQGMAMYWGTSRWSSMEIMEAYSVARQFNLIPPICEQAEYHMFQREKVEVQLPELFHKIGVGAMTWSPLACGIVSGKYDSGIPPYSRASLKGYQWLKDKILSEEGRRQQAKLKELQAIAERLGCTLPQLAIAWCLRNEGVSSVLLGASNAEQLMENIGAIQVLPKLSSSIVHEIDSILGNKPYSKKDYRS
Assay [5] has the same target. The experiment in a line: KvBeta positive modulators, primary screen, biochemical, NADPH fluorescence (AID 623).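 Also: fluorescence intensity change per second fitted from 20 to 320 s.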 Conditions: Recombinant KvBeta, NADPH fluorescence decrease slope, 10 min; at 10 µM; stronger effect = lower value.
The target in assay [6] is Alpha-2C adrenergic receptor (Homo sapiens) (UniProt P18825). The experiment in a line: modulators of alpha2C/GIRK thallium flux, primary screen, cell-based, HEK293 alpha2C/GIRK1/2 (AID 624;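 active = fluorescence slope after compound addition differing from the mean of all screened samples at 99.7% confidence, in either direction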;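 also: slope of fluorescence ratio to pre-addition baseline per second over 15 to 24 s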). The note with it: thallium flux BTC fluorescence, at 10 µM, actives lie on both sides.
Alpha-2C adrenergic receptor (Homo sapiens), sequence (P18825 whole entry, looked up): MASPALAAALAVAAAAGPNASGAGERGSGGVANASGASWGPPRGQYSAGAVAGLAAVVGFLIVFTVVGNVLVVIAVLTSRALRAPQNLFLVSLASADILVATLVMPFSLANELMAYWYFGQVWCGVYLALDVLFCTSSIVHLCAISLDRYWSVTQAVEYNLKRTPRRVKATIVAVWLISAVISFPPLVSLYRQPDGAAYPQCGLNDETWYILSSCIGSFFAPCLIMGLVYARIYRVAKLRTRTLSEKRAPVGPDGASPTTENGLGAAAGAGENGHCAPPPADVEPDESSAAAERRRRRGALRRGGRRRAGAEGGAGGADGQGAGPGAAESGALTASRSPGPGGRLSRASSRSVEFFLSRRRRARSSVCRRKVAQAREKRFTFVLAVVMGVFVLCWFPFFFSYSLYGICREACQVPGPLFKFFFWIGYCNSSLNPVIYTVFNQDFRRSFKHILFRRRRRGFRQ
The nature of assay [7]: inhibitors of Sendai virus-induced IRF3 signaling, primary screen, TLR/RLR signaling modifier project, cell-based, Sendai virus stimulus, luciferase, 10K MLSCN set (AID 602276;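 active = inhibition at or above 50% at 10 µM; inactive = inhibition below 50%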;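 also: firefly luciferase from ISG56 promoter only with Renilla not read in this screen; 0% = Sendai virus plus DMSO and 100% = medium plus DMSO without virus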). Conditions: HEK293 RL24 IRF3 luciferase reporter, at 10 µM, stronger effect = higher value.
A short description of assay [8]: inhibitors of poly I:C-induced TLR3 signaling, primary screen, cell-based, poly I:C stimulus, luciferase, 10K MLSCN set (AID 602277;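 active = inhibition of the reporter signal at or above 50%; inactive = inhibition below 50%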). Conditions: HEK293-TLR3 RL24 IRF3 luciferase reporter, at 10 µM, stronger effect = higher value.

The source made the active and inactive calls.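 The calls were made as follows, unless noted: active = NADPH fluorescence slope more negative than the mean of all samples by about 3 SD, 99.7% confidence; inactive = the rest.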

With `Cc1ccc(-c2nnn(CC(=O)N(Cc3ccco3)C(C(=O)NC(C)(C)C)c3cccs3)n2)o1` (centres undefined), the cell count in assay [1] worked out at 643. Moreover, the inhibition is 3.5% (inactive) in assay [1], -43.9% (inactive) in assay [3], 9.52% (inactive) in assay [7] and 12.3% (inactive) in assay [8]. The inhibition of aggregation in assay [2] is 4.8% (inactive). In addition, the nuclei count in assay [2] was found to be 85.8%; in assay [3], 117%. Besides, the fluorescence slope in assay [4] was -0.595 (inactive). Besides, the NADPH fluorescence slope in assay [5] was -7.2e-05 (inactive). Moreover, the slope in assay [6] is 0.00341 (inactive).
In the case of `CC1NC(=O)NC1CCCCCC(=O)NCCc1ccccc1` (centres undefined), the cell count in assay [1] came to 391. The inhibition was 7.3% (inactive) in assay [1], -86.2% (inactive) in assay [3], 5.75% (inactive) in assay [7] and 15.3% (inactive) in assay [8]. In addition, the inhibition of aggregation in assay [2] is 7.5% (inactive). Further, the nuclei count stood at 110% in assay [2] and 113% in assay [3]. For the same compound, the fluorescence slope in assay [4] was -0.441 (inactive). Moreover, in assay [5], the NADPH fluorescence slope is -1.4e-05 (inactive). In assay [6], the slope was 0.006 (inactive).
As for `O=C(c1cccs1)N1CCN=C1SCc1ccccc1`, the cell count in assay [1] stood at 435. Besides, the inhibition in assay [1] is 3.1% (inactive); in assay [3], -33.5% (inactive); in assay [7] it was 2.79% (inactive); in assay [8], -0.0227% (inactive). Further, the inhibition of aggregation in assay [2] is 6.2% (inactive). Besides, the nuclei count was 106% in assay [2] and 111% in assay [3]. The fluorescence slope in assay [4] was -0.445 (inactive). Besides, in assay [5], the NADPH fluorescence slope was -9.7e-05 (inactive). In addition, in assay [6], the slope is 0.00597 (inactive).
For `CCOC(=O)C1CCN(c2c(Nc3ccc4c(c3)OCCO4)c(=O)c2=O)CC1`, the cell count in assay [1] came out at 789. Besides, the inhibition in assay [1] is 4.6% (inactive); in assay [3], -129% (inactive); in assay [7], 44% (inactive); in assay [8], 27.5% (inactive). Further, the inhibition of aggregation in assay [2] is 0.6% (inactive). The results for the nuclei count in assay [2] and in assay [3] were 106% and 125%, respectively. Moreover, the fluorescence slope in assay [4] is -0.622 (inactive). In addition, the NADPH fluorescence slope in assay [5] is 2.4e-05 (inactive). In addition, in assay [6], the slope was 0.0056 (inactive).
For `COc1ccccc1CNC(=O)Nc1cccs1`, in assay [1], the cell count came out at 546. Moreover, the inhibition is -6.3% (inactive) in assay [1], -30.8% (inactive) in assay [3], -0.521% (inactive) in assay [7] and -0.402% (inactive) in assay [8]. Moreover, the inhibition of aggregation in assay [2] was 9.4% (inactive). Also, the nuclei count in assay [2] was 118%; in assay [3] it was 123%. Further, the fluorescence slope in assay [4] was -0.45 (inactive). Besides, the NADPH fluorescence slope in assay [5] was 8.3e-06 (inactive). Also, in assay [6], the slope is 0.0111 (inactive).
In the case of `O=C(NCC1CCCO1)c1ccc(C(=O)NCC2CCCO2)cc1` (centres undefined), the cell count in assay [1] came to 331. The inhibition in assay [1] is 1.9% (inactive); in assay [3], 52.3% (inactive); in assay [7] it was 1.79% (inactive); in assay [8] it was 4.03% (inactive). In assay [2], the inhibition of aggregation is -3.7% (inactive). In addition, the nuclei count was 101% in assay [2] and 94.3% in assay [3]. Further, in assay [4], the fluorescence slope is -0.332 (inactive). Further, in assay [5], the NADPH fluorescence slope was -3.2e-05 (inactive). The slope in assay [6] was 0.00518 (inactive).
Take `COCCCNC(=O)c1ccccc1NS(=O)(=O)c1ccc(C)cc1`: the cell count in assay [1] is 369. In addition, the inhibition in assay [1] is -0.9% (inactive); in assay [3] it was -66.6% (inactive); in assay [7], 11.8% (inactive); in assay [8], 16.1% (inactive). The inhibition of aggregation in assay [2] was -9% (inactive). In addition, the figures for the nuclei count in assay [2] and in assay [3] were 122% and 72.3%, respectively. The fluorescence slope in assay [4] was -0.423 (inactive). Besides, in assay [5], the NADPH fluorescence slope was -1.5e-05 (inactive). In assay [6], the slope is 0.00558 (inactive).
Take `CS(=O)(=O)N1CCCC(C(=O)NCc2ccccc2Cl)C1` (centres undefined): in assay [1], the cell count stood at 636. Further, the inhibition in assay [1] is -10.2% (inactive); in assay [3] it was -124% (inactive); in assay [7], 3.11% (inactive); in assay [8], 8.19% (inactive). Further, the inhibition of aggregation in assay [2] is 20.1% (inactive). Also, the figures for the nuclei count in assay [2] and in assay [3] were 77.4% and 97.8%, respectively. Further, the fluorescence slope in assay [4] was -0.59 (inactive). Further, the NADPH fluorescence slope in assay [5] was -1.1e-05 (inactive). Moreover, the slope in assay [6] was 0.00562 (inactive).
For `COC(=O)C1=C(C)n2nnnc2NC1c1ccc(Cl)cc1` (centres undefined), the cell count in assay [1] is 340. Besides, the inhibition in assay [1] is 3.6% (inactive); in assay [3], -119% (inactive); in assay [7], 2.58% (inactive); in assay [8], 10.6% (inactive). Besides, in assay [2], the inhibition of aggregation is -8.8% (inactive). For the same compound, the nuclei count in assay [2] turned out to be 99.4%; in assay [3] it was 80.4%. Also, in assay [4], the fluorescence slope was -0.367 (inactive). Also, in assay [5], the NADPH fluorescence slope was 1.8e-05 (inactive). Besides, in assay [6], the slope was 0.00153 (inactive).
Turning to `CCOC(=O)N1CCN(c2c(NCCCOC(C)C)c(=O)c2=O)CC1`, in assay [1], the cell count amounted to 642. Also, the inhibition in assay [1] was -1.6% (inactive); in assay [3], 27.9% (inactive); in assay [7], 7.84% (inactive); in assay [8], 16% (inactive). Besides, in assay [2], the inhibition of aggregation was -10.2% (inactive). Further, the results for the nuclei count in assay [2] and in assay [3] were 109% and 122%, respectively. The fluorescence slope in assay [4] was -0.513 (inactive). The NADPH fluorescence slope in assay [5] was -2.4e-05 (inactive). For the same compound, in assay [6], the slope is 0.00694 (inactive).
Turning to `CC1CCc2nn(CC(=O)NCCN3CCCCC3C)cc2C1` (centres undefined), the cell count in assay [1] worked out at 621. The inhibition was 12% (inactive) in assay [1], -11.5% (inactive) in assay [3], 7.09% (inactive) in assay [7] and 33.8% (inactive) in assay [8]. For the same compound, the inhibition of aggregation in assay [2] was -27.1% (inactive). The nuclei count is 106% in assay [2] and 108% in assay [3]. Also, the fluorescence slope in assay [4] is -0.62 (inactive). Moreover, the NADPH fluorescence slope in assay [5] was 6.4e-06 (inactive). For the same compound, the slope in assay [6] is 0.00605 (inactive).
With `O=C(NCCN1CCOCC1)NC1(C(F)(F)F)Oc2ccc(Cl)cc2O1` (centres undefined), the cell count in assay [1] came out at 457. Moreover, the inhibition in assay [1] is 16.3% (inactive); in assay [3], -51.7% (inactive); in assay [7], 24.6% (inactive); in assay [8], 37.9% (inactive). Also, the inhibition of aggregation in assay [2] was 11% (inactive). For the same compound, the nuclei count stood at 96.4% in assay [2] and 118% in assay [3]. In addition, the fluorescence slope in assay [4] was -0.467 (inactive). Moreover, in assay [5], the NADPH fluorescence slope is -5.6e-05 (inactive). For the same compound, in assay [6], the slope was 0.00481 (inactive).
Regarding `O=C(Nc1cccnc1)c1ccc2c(c1)OCO2`, the cell count in assay [1] worked out at 696. In addition, the inhibition in assay [1] is -16.9% (inactive); in assay [3] it was -9.7% (inactive); in assay [7], -19.3% (inactive); in assay [8], -49.8% (inactive). In assay [2], the inhibition of aggregation is 19.5% (inactive). For the same compound, the nuclei count in assay [2] was determined as 80.6%; in assay [3] it was 110%. Further, the fluorescence slope in assay [4] is -0.515 (inactive). Further, the NADPH fluorescence slope in assay [5] is -3.5e-05 (inactive). For the same compound, in assay [6], the slope is 0.00618 (inactive).
With `COc1ccc(C(=O)N(CCCO)Cc2cc3c(C)ccc(C)c3[nH]c2=O)cc1OC`, the cell count in assay [1] was determined as 647. For the same compound, the inhibition in assay [1] was -3% (inactive); in assay [3] it was 19.2% (inactive); in assay [7], 8.26% (inactive); in assay [8] it was 19% (inactive). For the same compound, the inhibition of aggregation in assay [2] was 12.4% (inactive). Besides, the nuclei count in assay [2] is 91.4%; in assay [3], 86.7%. Also, in assay [4], the fluorescence slope was -0.389 (inactive). Moreover, the NADPH fluorescence slope in assay [5] was -0.00013 (inactive). Also, the slope in assay [6] was 0.00636 (inactive).
